Bioassay records from PubChem BioAssay.
Shown are actives, neighbours in structure and some others; about 19% of the full set was active somewhere.
IL-1B inflam inh = qHTS for Inhibitors of Inflammasome Signaling: IL-1-beta AlphaLISA Primary Screen. THP-1 LPS/ATP IL-1B secretion, AlphaLISA, 16 h; hits give low values. 360,000 compounds, 4.7% hits. activity change, % at 57.5 µM; in the data active = activity change below about -50%; inconclusive = mostly about -30% to -49%
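Secreted IL-1B measured by AlphaLISA bead assay after 16 h compound exposure of THP-1 cells; compounds (final up to 57.5 uM) added 1 h before LPS (250 ng/mL) and ATP (1.25 mM) stimulation; lower signal means less secretion.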
DT40 TDP1 no CPT = qHTS for Inhibitors of human tyrosyl-DNA phosphodiesterase 1 (TDP1): qHTS in cells in absence of CPT; 420,000 compounds, 15% hits; DT40 Tdp1-/- hTDP1 cells, no CPT, ATP luminescence, 48 h; Potency, µM (series often up to 46.2 µM), most hits filed as inhibitors; AID 686978, 2013; also: nearly all actives have a fitted effect of over 55% in size
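No-CPT arm: Tdp1-/-;hTDP1 DT40 cells (400/well) plus compounds, incubated ≥48 hr at 37 °C. Readout CellTiter-Glo luminescence.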
TDP1 cell CPT = qHTS for Inhibitors of human tyrosyl-DNA phosphodiesterase 1 (TDP1): qHTS in cells in presence of CPT. chicken DT40 Tdp1-/-;hTDP1 cells + 20 nM CPT, ATP luminescence, 48 h. Potency, µM (highest dose often 46.2 µM), most hits filed as inhibitors. 420,000 compounds, 12% hits. AID 686979, 2013; also: nearly all actives have a fitted effect of over 55% in size
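Chicken DT40 Tdp1-/- cells stably complemented with human TDP1 were seeded at 400 cells/well in medium containing 20 nM camptothecin, exposed to pin-transferred compounds, and grown at 37 °C for at least 48 hr. Viability was read as ATP luminescence.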
HT1080 IDH1KD tx = qHTS for induction of synthetic lethality in tumor cells producing 2HG: qHTS for the HT-1080-IDH1KD cell line. HT-1080 IDH1 knockdown viability, ATP luminescence, 48 h. Potency, µM (top dose mostly 46.1 µM), actives largely listed as cytotoxic. 360,000 compounds, 2% hits. AID 686971, 2013
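IDH1KD HT-1080 cells, 750/well, RPMI + 5% FBS; compound pinned after 2 h settling; 48 h, 37 °C; CellTiter-Glo luminescence; % activity normalised to DMSO and no-cell wells; curves fitted, classed by r2 and efficacy.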
HT1080-NT tox = qHTS for induction of synthetic lethality in tumor cells producing 2HG: qHTS for the HT-1080-NT fibrosarcoma cell line. HT-1080-NT fibrosarcoma viability, CellTiter-Glo ATP luminescence, 48 h. Potency, µM (series often up to 46.1 µM), actives largely listed as cytotoxic. 360,000 compounds, 1.6% hits;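 also: NT is the 2HG producing partner of a matched IDH1 knockdown line; nearly all actives have a fitted effect of over 55% in size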
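Viability of the 2HG-overproducing fibrosarcoma line after 48 hours of compound exposure at 37 degrees C was determined by luminescence with CellTiter-Glo, and concentration-effect curves were then fitted and categorized.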
Large screens that a line does not name were inactive. Unless noted, calls follow the shape of the dose curve; as a rule, active = well fitted curve in the direction sought with a large enough effect; inconclusive = small, poorly fitted or top-dose-only effect, or another doubt; inactive = no such curve, though single readings can be large; an effect the other way counts as inactive or inconclusive.

Cc1ccc(NC(=O)[C@@H]2CCCN2S(=O)(=O)c2ccccc2C(F)(F)F)cc1S(=O)(=O)N1CCOCC1	TDP1 cell CPT inconclusive
O=C(Cn1cc(SCc2ccccc2F)c2ccccc21)N1CCCCCC1	DT40 TDP1 no CPT inconclusive, TDP1 cell CPT 23µM (no result: IL-1B inflam inh, HT1080 IDH1KD tx, HT1080-NT tox)
O=C(Nc1ccc(Cl)cc1)NC1CCCCC1	none
COc1ccc2c(C(=O)CN3CCN(c4ccccc4)CC3)c[nH]c2c1	none
COCCNC(=O)[C@H](C)[C@H]1C[C@]1(C)[C@H](NC(=O)OCc1ccccc1)c1ccccc1	DT40 TDP1 no CPT inconclusive, TDP1 cell CPT inconclusive
Oc1ccc(Nc2nc(Cl)nc(NCc3ccco3)n2)cc1	IL-1B inflam inh -109.5, DT40 TDP1 no CPT inconclusive
Cc1[nH]c2c(Cl)cccc2c1CCNC(=O)C1CCCCC1C(=O)OCC(F)(F)F (stereo not drawn)	IL-1B inflam inh -79.7
CCCN1C(=O)C(Cc2nc3ccccc3c(=O)n2-c2ccccc2)c2ccccc21 (stereo not drawn)	DT40 TDP1 no CPT inconclusive
CC(C)(C)NC(=O)NC(=O)COC(=O)c1cc(=O)[nH]c2ccccc12	none
OC1Cc2ccccc2C1Nc1cccc(C(F)(F)F)c1 (stereo not drawn)	IL-1B inflam inh -66, DT40 TDP1 no CPT inconclusive
N#Cc1cc(-c2ccccc2)nn1-c1ccccc1	DT40 TDP1 no CPT 21µM, TDP1 cell CPT inconclusive
CCOC(=O)C1(CC)Oc2ccccc2C(c2ccc(OC)cc2)=C1C(=O)OC (stereo not drawn)	DT40 TDP1 no CPT 18µM, TDP1 cell CPT inconclusive
CCCn1cc(S(=O)(=O)c2ccc(C)c(C)c2)c(=O)c2cc(F)c(N3CCC(C)CC3)cc21	none (no result: IL-1B inflam inh, HT1080 IDH1KD tx, HT1080-NT tox)
CN(C)c1ccc(N=Nc2ccc3ncccc3c2)cc1	none
O=C(CCc1ccc(O)c(O)c1)NNC(=S)Nc1ccc(Br)cc1Cl	none
O=C(COC(=O)c1ccc(F)cc1)Nc1cc(S(=O)(=O)N2CCOCC2)ccc1N1CCCC1	TDP1 cell CPT inconclusive
COC(=O)c1c(C)n(-c2ccccc2)c2ccc(O)cc12	DT40 TDP1 no CPT inconclusive, TDP1 cell CPT inconclusive, HT1080 IDH1KD tx inconclusive, HT1080-NT tox 11µM
CCOc1ccc(-c2cn(-c3ccccc3OC)c(=S)[nH]2)cc1	DT40 TDP1 no CPT 18µM, TDP1 cell CPT inconclusive, HT1080 IDH1KD tx 26µM, HT1080-NT tox inconclusive
C[C@H](NC(=O)c1nc[nH]c1C(=O)NCCCCCNC(=O)OC(C)(C)C)c1ccccc1	DT40 TDP1 no CPT 16µM, TDP1 cell CPT 15µM
Nc1ccc(O)c2c1C(=O)c1ccccc1C2=O	IL-1B inflam inh -56.9, DT40 TDP1 no CPT inconclusive, TDP1 cell CPT inconclusive, HT1080-NT tox inconclusive
CC(=O)Oc1c(Br)cc(N(C(C)=O)S(=O)(=O)c2ccccc2)c2ccccc12	DT40 TDP1 no CPT 6.5µM, TDP1 cell CPT inconclusive, HT1080 IDH1KD tx inconclusive, HT1080-NT tox inconclusive
CCOc1ccc(OCC(=O)Nc2ccc(S(=O)(=O)Nc3cc(C)nc(C)n3)cc2)cc1	none
Cc1ccccc1NC(=O)CSc1ncc2c(n1)-c1ccccc1N(C)S2(=O)=O	TDP1 cell CPT inconclusive (no result: IL-1B inflam inh, HT1080 IDH1KD tx, HT1080-NT tox)
CC(=O)Nc1ccccc1NC(=O)c1ccccc1	none
C=CCNc1nc(C(=O)OCC(=O)Nc2c(Cl)cccc2C(F)(F)F)cs1	none
COC(=O)c1ccc(COC(=O)c2ccc(SC)cc2OC)cc1	TDP1 cell CPT inconclusive
CCCCC(=O)N1CCc2cc(OC)c(OC)cc2C1COc1ccc(C(=O)OCC)cc1 (stereo not drawn)	DT40 TDP1 no CPT 18µM, TDP1 cell CPT inconclusive (no result: IL-1B inflam inh, HT1080 IDH1KD tx, HT1080-NT tox)
COc1cccc(C(=O)COC(=O)C(C)N2C(=O)C3C4C=CC(C4)C3C2=O)c1 (stereo not drawn)	none
CC12CCC=CC1=C(C=O)C1C2CCC2(C)C(O)CCC12 (stereo not drawn)	IL-1B inflam inh -96.6, DT40 TDP1 no CPT 25.9µM, TDP1 cell CPT inconclusive, HT1080 IDH1KD tx inconclusive
Cc1ccc(S(=O)(=O)CCN2CCN(c3ccccc3)CC2)cc1	none
CC(=O)Nc1ccc(NC(=O)C(C)OC(=O)C2(c3ccccc3F)CCCC2)cc1 (stereo not drawn)	DT40 TDP1 no CPT inconclusive, TDP1 cell CPT inconclusive
COc1ccc(N(Cc2cc3cccc(C)c3[nH]c2=O)C(=O)c2cccc(Cl)c2)cc1	DT40 TDP1 no CPT 8.2µM, TDP1 cell CPT 10µM (no result: IL-1B inflam inh, HT1080 IDH1KD tx, HT1080-NT tox)
COc1ccc(Cl)cc1NC(=O)C1CCCN(S(C)(=O)=O)C1 (stereo not drawn)	none
C[C@H](O)[C@@H]1C(=O)N2CCc3c([nH]c4ccccc34)[C@@H]2C[C@@H]1N(C)C(=O)Nc1cccc2ccccc12	DT40 TDP1 no CPT inconclusive, TDP1 cell CPT inconclusive, HT1080 IDH1KD tx inconclusive, HT1080-NT tox inconclusive
N#Cc1ccccc1Sc1ccccc1C(=O)Nc1ccccc1	none
c1coc(CNc2nc3ccccc3s2)c1	none
CO/N=C/c1ccc(N2CCN(C(=O)c3ccc(Cl)cc3Cl)CC2)c([N+](=O)[O-])c1	IL-1B inflam inh -62, DT40 TDP1 no CPT 5.8µM, TDP1 cell CPT 10µM, HT1080 IDH1KD tx inconclusive, HT1080-NT tox inconclusive
CCN(CC)c1ccc(C(NC(=O)C(C)C)c2ccc3cccnc3c2O)cc1 (stereo not drawn)	DT40 TDP1 no CPT 2.9µM, TDP1 cell CPT 2.9µM, HT1080 IDH1KD tx inconclusive, HT1080-NT tox inconclusive
COCCn1c(SCc2cccc(F)c2)nc2cc(C(=O)OC)ccc2c1=O	DT40 TDP1 no CPT inconclusive, TDP1 cell CPT 21µM
c1ccc(-c2csc(CN3CCCCC3)n2)cc1	DT40 TDP1 no CPT inconclusive
COc1cc(Cl)c(C)cc1NC(=O)CSc1cc(-c2ccccc2)nc(C)n1	none (no result: IL-1B inflam inh, HT1080 IDH1KD tx, HT1080-NT tox)
Cc1cccc(N(Cc2cc3ccccc3[nH]c2=O)C(=O)c2cccc(Cl)c2)c1	DT40 TDP1 no CPT 16µM, TDP1 cell CPT 23µM (no result: IL-1B inflam inh, HT1080 IDH1KD tx, HT1080-NT tox)
CC(C)CC(=O)/C(=C/c1ccc(N(C)C)cc1)n1cncn1	HT1080-NT tox inconclusive
Cn1c(Sc2ccc(C(=O)O)cc2[N+](=O)[O-])nnc1-c1ccccc1	DT40 TDP1 no CPT inconclusive, TDP1 cell CPT 21µM
Cn1c(=O)c2c(nc(N3CCOCC3)n2C/C=C/c2ccccc2)n(C)c1=O	DT40 TDP1 no CPT inconclusive, TDP1 cell CPT inconclusive
Cn1nc(C(=O)Nc2cc(F)ccc2F)c2c1-c1ccccc1SC2	DT40 TDP1 no CPT inconclusive (no result: IL-1B inflam inh, HT1080 IDH1KD tx, HT1080-NT tox)
CCn1cc2nc(SCc3ccccc3Cl)n(Cc3ccc(OC)cc3)c(=O)c2n1	DT40 TDP1 no CPT 15µM, TDP1 cell CPT 26µM (no result: IL-1B inflam inh, HT1080 IDH1KD tx, HT1080-NT tox)
